These results are taken from PubChem BioAssay (NCI).

This is part of a sample that, as a whole, favours compounds with a hit. Of some 83,000 tested, about 20% had one in any assay.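 Negative percent growth values reflect cell death: -40 means 40% of the cells present at the start died, and -100 means all died.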 The source made the active and inactive calls.

The subject of the experiment is LOX IMVI melanoma. Briefly: NCI-60 one-dose screen, 48 h (100 = growth as untreated, 0 = no growth, -100 = all killed). Conditions: 10 µM unless noted. The method, then:
Growth inhibition of the LOX IMVI human tumor cell line is measured as a screen for anti-cancer activity. Cells are grown in 96 well plates and exposed to the test compound for 48 hours. Compounds are tested at a single concentration, which is 10^-5 M for most compounds. The reported endpoint is percent growth (GI% or GIPRCNT), where numbers from 0 - 100% represent growth inhibition, and numbers from -100% - 0 represent cell death. For example, a value of 40 represents 60% growth inhibition. A value of 0 means no net growth occurred over the course of the experiment. A value of -40 indicates 40% of cells at the beginning of the experiment died by the end of the experiment. A value of -100 means all cells are dead at the end of the experiment.
NCI-60 Human Tumor Cell Lines Screen was performed using the standard one-dose NCI protocol, which is described in more detail at https://dtp.cancer.gov/discovery_development/nci-60/default.htm.
Compounds with GIPRCNT values below 10 were considered active. Activity score was based on GIPRCNT using the following formula: […]
Score is 0 for GIPRCNT values of 100 or above, 50 for GIPRCNT values of 0, and 100 for GIPRCNT values of -100.
As to `COc1ccc(/C=C2\CN(Cc3cn(CCNc4ccnc5cc(Cl)ccc45)nn3)C/C(=C\c3ccc(OC)c(OC)c3)C2=O)cc1OC`, the growth was -28.3% (active).
Under `C=C(C)[C@@H]1C[C@@H]2Cc3cc(F)ccc3N1O2` stands 94.6% (inactive).
The figure for `CCCC(=O)Oc1ccc(/C(=C(\C)c2ccccc2)c2ccc(OCCN(CC)CC)cc2)cc1` is 79.8% (inactive); for `O=c1[nH]c(Nc2ccc(S(=O)(=O)O)cc2)nc2nc(Nc3ccc(NC(=S)Nc4ccccc4)cc3)nc(-c3ccc(O)cc3O)c12` it is 96.2% (inactive); for `COc1ccc(S(=O)(=O)NCCCNc2nccc(-c3c(-c4cccc([N+](=O)[O-])c4)nc4sccn34)n2)cc1` it is 30.1% (inactive).
The figure for `O=C(O)c1nc(-c2ccccc2)oc1N1CCOCC1` is 108% (inactive); for `Fc1ccc(Nc2ncnc3ccc(-c4cnc5[nH]ccc5c4)cc23)cc1Cl` it is -44.4% (active); for `COc1ccc(C(=O)N2NC(=O)/C(=C/c3ccccc3F)N=C2c2ccccc2)cc1` it is 102% (inactive).
Consider `NC(=N\N=C/c1ccc(O)cc1)/C(N)=N\N=C/c1ccc(O)cc1`, for which the growth is 28.7% (inactive).
The figure for `CCCCCCN1CSC(=S)N(CCCCCC)C1` is 91.8% (inactive).
Under `CCCCCCCCCCCCCCCCCCNC(=O)[C@H]1CSC(c2ccc(OC)cc2O)N1` (stereo not given in full) stands 62.4% (inactive).
In the case of `CCOC(=O)/C(C#N)=C1/C(=O)Nc2ccccc21`, the growth was 99% (inactive).
With `COc1ccc(Nc2ncccc2C(=O)NCc2cn(Cc3cccc(Oc4ccccc4)c3)nn2)c(OC)c1`, the growth was 48.4% (inactive).
On to `COc1ccc2c(c1)cn1c3ccc(OC)cc3[nH]c(=O)c21`, for which the growth is -79.5% (active).
Under `Cc1ccc(S(=O)(=O)C2=C3C(=C(c4ccccc4)c4ccccc43)CN(S(=O)(=O)c3ccc(C)cc3)C2)cc1` stands -76.5% (active); under `COc1ccc(S(=O)(=O)n2ccc(-c3ccc4c(c3)CCC(C)(C)O4)n2)cc1OC`, 76.7% (inactive).
As for `COc1cc(-c2nn(-c3cccc(NC(=O)Nc4cccc(C(F)(F)F)c4)c3)cc2-c2ccncc2)ccc1Cl`, the growth was -64.2% (active).
As for `COc1cc(NC(N)=NCCC(C)(C)Oc2ccc(C(F)(F)F)cc2)ncc1C#N`, the growth was -97.2% (active).
With `COc1ccc(-c2nc(N3CCCC3=O)sc2Br)cc1OC`, the growth is 100% (inactive).
Under `CC(=O)c1cc2c(N)c(C(=O)Nc3cccc4c3OCCO4)sc2nc1C` stands 97.5% (inactive); under `Cc1cccc(/C=N/Nc2cc(C)c3cccc(C)c3n2)n1`, 102% (inactive).
Under `Cc1ccc2nc(-c3cc4c([nH]c5ccccc54)c(-c4ccc(F)c(F)c4)n3)[nH]c2c1` stands 11.7% (inactive); under `CC(=O)Oc1cccc(S(=O)(=O)n2cc(C(=O)C(=O)Nc3ccncc3)c3ccccc32)c1`, 86.6% (inactive); under `CCN1C(=O)N(CC)C2C1NN=c1s/c(=C\c3cccnc3)c(=O)n12` (stereo not given), 46% (inactive).
Regarding `COc1ccc(CCNC2=CC(=O)CCC2)cc1OC`, the growth was 96.3% (inactive).
The figure for `O=C1c2c(c3c4ccccc4n(CCCCCCBr)c3c3[nH]c4ccccc4c23)C(=O)N1O` is -70.2% (active); for `Cn1ccc(Nc2nccc(Oc3ccc(C(=O)Nc4cccc(F)c4)c(Cl)c3)n2)c1` it is 91.9% (inactive).
Under `C/C=C(\C)C(C(=O)NC1CCCCC1)N(C(=O)C1CCc2cc(F)ccc2O1)c1ccc(Cl)cc1` (stereo not given) stands 94.1% (inactive); under `N/C(=N\C(N)=N\c1nc2ccccc2s1)c1cccc(Br)c1`, 33.2% (inactive); under `COc1ccc(C2C=C(c3ccc(N)cc3)N=C3SC=CN32)cc1OC` (stereo not given), 105% (inactive).
The figure for `C=C1C(=O)O[C@H]2[C@H]1CC/C(Cn1cc(CNC(=O)Cc3cn(C(=O)c4ccc(Cl)cc4)c4ccc(OC)cc34)nn1)=C\CC[C@@]1(C)O[C@@H]21` is -82% (active); for `CC(=O)Oc1csc(N(C(C)=O)c2cc(C(=O)O)cc(C(=O)O)c2)n1` it is 90.2% (inactive).
`CCN(CC)CCC(CNc1ccnc2cc(Cl)ccc12)c1ccc(Cl)cc1` (stereo not given): the growth is -1.91% (active).
Take `Cc1nc2ncccc2nc1Nc1ccc(S(=O)(=O)Nc2cncs2)cc1`: the growth is 83.5% (inactive).
`COc1ccc(NC(=O)c2cc(OC)c(OC)c(OC)c2)cc1O`: the growth was 43.3% (inactive).
The figure for `O=C(O)C1CCCCN1c1nc(Cl)nc(Cl)n1` (stereo not given) is 95.8% (inactive); for `COc1cccc(-c2cc3c(O)cc(C#N)cc3[nH]2)c1` it is 92.4% (inactive); for `COc1cccc(CC(C)=C(c2ccc(OCCN(C)C)cc2)c2ccc(OCCN(C)C)cc2)c1` it is -84.3% (active).
The figure for `COc1cc(/C=C/C(=O)/C=C/c2cc(OC)c3c(c2)OCO3)cc2c1OCO2` is 54% (inactive); for `COc1ccc2c(c1)[nH]c(=O)c1c3cc(C)c(C)cc3cn21` it is -99.2% (active).
